The other results are listed elsewhere or left out. No count for the full screen is at hand.
Target: furin, P09958
Experiment: furin cleavage Z-score vs untreated control; higher = more cleavage, active = 3.5 or more, inactive = 1 or less, 8 variable residues between constant flanks
Procedure, shortened: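 Cleavage by purified furin was measured on 8-mer peptides fused to a cDNA oligonucleotide and held on magnetic beads by their N-terminus. Reactions (0.01 ml, 1:10 enzyme:substrate) ran 7.5, 15 or 30 min in 50 mM HEPES pH 7.5 with CaCl2 and NaCl. Released DNA was adapter-tagged by PCR and sequenced, with read counts giving abundance. Log counts versus furin-free reactions were lowess-adjusted and scaled by median absolute deviation to give the cleavage Z-score.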

Sequence of furin, P09958 (P09958 whole entry): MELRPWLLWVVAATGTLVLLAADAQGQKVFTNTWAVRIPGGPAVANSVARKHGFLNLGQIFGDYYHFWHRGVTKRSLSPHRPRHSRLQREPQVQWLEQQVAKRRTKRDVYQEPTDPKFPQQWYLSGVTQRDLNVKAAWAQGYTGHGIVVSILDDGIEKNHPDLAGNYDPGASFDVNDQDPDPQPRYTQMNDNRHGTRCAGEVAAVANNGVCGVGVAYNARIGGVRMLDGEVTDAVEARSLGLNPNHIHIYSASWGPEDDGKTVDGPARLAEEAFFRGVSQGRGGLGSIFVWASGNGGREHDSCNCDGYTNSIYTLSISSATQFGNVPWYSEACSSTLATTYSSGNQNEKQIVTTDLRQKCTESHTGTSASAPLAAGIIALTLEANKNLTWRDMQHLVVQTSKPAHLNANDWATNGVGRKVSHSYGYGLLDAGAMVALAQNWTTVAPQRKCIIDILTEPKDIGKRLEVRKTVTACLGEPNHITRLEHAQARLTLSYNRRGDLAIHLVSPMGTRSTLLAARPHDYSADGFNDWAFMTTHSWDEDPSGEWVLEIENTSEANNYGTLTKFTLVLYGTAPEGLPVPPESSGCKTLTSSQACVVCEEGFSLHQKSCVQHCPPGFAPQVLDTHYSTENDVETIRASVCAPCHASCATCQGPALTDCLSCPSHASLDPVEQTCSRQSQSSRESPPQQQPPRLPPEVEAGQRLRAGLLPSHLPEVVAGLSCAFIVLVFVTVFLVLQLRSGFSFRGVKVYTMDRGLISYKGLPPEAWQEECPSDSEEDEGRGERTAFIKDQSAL

Sequence | furin cleavage Z-score (7.5 min) | furin cleavage Z-score (15 min) | furin cleavage Z-score (30 min)
CASWHLNSTAAGNASASA [HC370] | 0.22 (inactive) | -0.449 (inactive) | 0.876 (inactive)
CARRRRCLNGAGNASASA [FS-1783] | 5.37 (active) | 5.63 (active) | 3.81 (active)
CARRRRSLPEAGNASASA [FS-2796] | 9.29 (active) | 10.5 (active) | 8.81 (active)
CAKRRRSLHHAGNASASA [FS-1672] | 4.3 (active) | 5.5 (active) | 6.07 (active)
CARRRRSFRRAGNASASA [FS-376] | 5.2 (active) | 6.31 (active) | 8.15 (active)
CASTPCSAHHAGNASASA [HC2575] | -0.38 (inactive) | -0.288 (inactive) | 0.459 (inactive)
CADSRGSLLSAGNASASA [HC734] | -0.053 (inactive) | -0.939 (inactive) | -0.328 (inactive)
CARPWRDLPEAGNASASA [FS-3031] | -1.17 (inactive) | 0.355 (inactive) | -0.221 (inactive)
CATSPCSGSWAGNASASA [HC1857] | -0.464 (inactive) | -0.0771 (inactive) | -1.88 (inactive)
CASFPCSAHLAGNASASA [HC2487] | -0.137 (inactive) | -0.966 (inactive) | -0.392 (inactive)
CAGVYLLPRRAGNASASA [HC177] | -0.35 (inactive) | 0.113 (inactive) | 0.636 (inactive)
CAGPLRSKRRAGNASASA [FS-128] | 3.54 (active) | 3.82 (active) | 0.894 (inactive)
CAQPTRSKRRAGNASASA [FS-140] | 8.89 (active) | 11.6 (active) | 8.5 (active)
CAQPIPKARRAGNASASA [HC192] | -0.161 (inactive) | 1.41 | -0.434 (inactive)
CARPLRSSERAGNASASA [FS-2056] | -0.31 (inactive) | -0.454 (inactive) | -0.848 (inactive)
CARPTRPLEVAGNASASA [FS-2747] | -0.707 (inactive) | -0.831 (inactive) | 0.199 (inactive)
CAMTRYSAPPAGNASASA [HC1542] | 1.05 | -0.0414 (inactive) | -1.39 (inactive)
CARLPRSVRSAGNASASA [FS-1263] | 5.43 (active) | 4.73 (active) | 4.77 (active)
CARSFRSVRSAGNASASA [FS-3233] | -0.0905 (inactive) | 1.16 | 1.57
CARLGRQVDSAGNASASA [FS-1738] | 0.0659 (inactive) | 0.283 (inactive) | 1.6
CARRQRGAEAAGNASASA [FS-1782] | 0.38 (inactive) | -0.365 (inactive) | 1.17
CARLPRGAEAAGNASASA [FS-1743] | 3.99 (active) | 2.77 | 3.19
CAPAPSGCPPAGNASASA [HC1346] | -1.72 (inactive) | -0.997 (inactive) | -0.764 (inactive)

Sequence | furin cleavage Z-score (7.5 min) | furin cleavage Z-score (15 min) | furin cleavage Z-score (30 min)
CARLHRFAPPAGNASASA [HC1225] | -1.52 (inactive) | 1.01 | 0.153 (inactive)
CARFWKSAPPAGNASASA [FS-2140] | -0.578 (inactive) | 0.202 (inactive) | -1.15 (inactive)
CALLISQAEAAGNASASA [HC530] | -0.545 (inactive) | -1.15 (inactive) | -0.368 (inactive)
CARLPRSAPPAGNASASA [FS-2572] | 5.97 (active) | 5.41 (active) | 5.19 (active)
CARQLRSAPPAGNASASA [FS-2758] | 3.01 | 4.5 (active) | 4.16 (active)
CALEFWEGVFAGNASASA [HC938] | 0.499 (inactive) | -0.214 (inactive) | -0.35 (inactive)
CAMDECSQHLAGNASASA [HC1691] | -1.05 (inactive) | -0.767 (inactive) | -1.23 (inactive)
CAEHPCHRPSAGNASASA [HC2335] | 0.592 (inactive) | 0.873 (inactive) | -0.909 (inactive)
CADTEVAASCAGNASASA [HC566] | 0.247 (inactive) | 0.504 (inactive) | -0.572 (inactive)
CARGGRDHGDAGNASASA [FS-2014] | -0.697 (inactive) | -0.0412 (inactive) | -1.45 (inactive)
CARGMRALGVAGNASASA [FS-1710] | -0.000681 (inactive) | 0.448 (inactive) | 0.128 (inactive)
CARFGRGFTVAGNASASA [FS-2922] | 0.116 (inactive) | 0.0326 (inactive) | 0.349 (inactive)
CARGKRAITDAGNASASA [FS-2554] | 9.38 (active) | 10.5 (active) | 9.27 (active)
CARGKPGIYRAGNASASA [HC907] | 0.0246 (inactive) | 1.3 | 0.963 (inactive)
CARGKRATTVAGNASASA [FS-3249] | 8.17 (active) | 9.95 (active) | 8.35 (active)
CAWPLYGNEGAGNASASA [HC202] | 0.645 (inactive) | -0.347 (inactive) | 0.229 (inactive)
CAEVVTMTWVAGNASASA [HC148] | 0.302 (inactive) | 0.42 (inactive) | 1.21
CAPALSTGLIAGNASASA [HC502] | 1.72 | 1.24 | -0.0208 (inactive)
CARRKRTAVTAGNASASA [FS-2070] | 8.61 (active) | 9.73 (active) | 8.8 (active)
CARFDRFILTAGNASASA [FS-2331] | -0.835 (inactive) | 0.56 (inactive) | 1.87
CARNKRYALTAGNASASA [FS-2730] | 4.76 (active) | 6.64 (active) | 8.66 (active)
CAMAFTAAVTAGNASASA [HC1056] | 0.143 (inactive) | -0.123 (inactive) | 0.0661 (inactive)
CARRKRYALTAGNASASA [FS-2231] | 5.6 (active) | 9.1 (active) | 7.92 (active)

From the supplement of paper PMC3545927
